Assay outcomes deposited in PubChem by several laboratories.
PrP 5UTR inh: inhibition of PrP 5' UTR reporter expression | cell-based PrP 5' UTR mRNA reporter, plate reader | inhibition, % (no concentration beside the values) | 340,000 compounds, 0.35% hits | AID 488862; in the data active means inhibition above about 52%; further: 0 = median of the neutral control wells
PrPC surface inh: cell surface PrPC inhibition, primary TR-FRET screen; inhibition, % at 13.8 µM; TR-FRET read-out; 370,000 compounds, 0.43% hits; P04156; in the data active means inhibition above about 24%; further: 0% = median of the test wells and 100% = reference compound wells
PfHsp40 yeast: restores yeast growth despite PfHsp40 toxicity; S. cerevisiae expressing PfHsp40, growth rescue, ATP luminescence; growth rescue, % at 12.5 µM; 340,000 compounds, 0.68% hits; in the data active means growth rescue above about 28%, passing the limit was not always enough;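 further: yeast W303a lacking pdr1 and pdr3 grown in galactose medium; growth measured after three days at 30 °C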
CCHF vOTU inh: CCHFV vOTU protease inhibition. Pep-AMC fluorescence. inhibition, % at 11.5 µM. 370,000 compounds, 0.55% hits; in the data active means inhibition above about 30%; further: 0% = vehicle wells with enzyme and 100% = no enzyme wells
Sa RN4220 lethal: S. aureus RN4220 growth inhibition; OD600, 16 h; inhibition, % (test concentration not listed); AID 1259311; 330,000 compounds, 0.33% hits; in the data active means inhibition above about 85%;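 further: plate controls were untreated cells for no effect and reference antibiotic for full effect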
Sa ugtP lethal: compounds lethal to S. aureus RN4220 ugtP deletion mutant; growth inhibition, % (no concentration beside the values); AID 1259309; 330,000 compounds, 0.54% hits; OD600 growth, 16 h; in the data active means growth inhibition above about 68%;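 further: plate controls were untreated wells for no effect and antibiotic for full effect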
An asterisk follows results filed as active; / = not tested or not shown. A selection: hits, their analogues and other compounds. The true share with any hit is near 2.1%.

SMILES	PrP 5UTR inh	PrPC surface inh	PfHsp40 yeast	CCHF vOTU inh	Sa RN4220 lethal	Sa ugtP lethal
O=c1ccc2ccccc2c2ccccc12	/	8	/	-9	/	/
O=C(O)C=CC(=O)NCc1cn(-c2ccccc2)nc1-c1cccc(Br)c1	/	/	/	/	13	-3
O=C(NCCCn1ccnc1)Nc1ccc(Cl)c(Cl)c1	-35	3	46*	2	-8	-21
CCCCCn1c(=O)c(C(=O)Nc2ncccc2C)c(O)c2ccccc21	-4	-9	1	-2	53	101*
Cc1ccccc1NC(=S)NC(=O)CCc1ccccc1	-9	10	7	-3	3	85*
O=C1N=c2ccccc2=C1c1c(O)[nH]c2c(C(F)(F)F)cccc12	-22	2	1	-12	96*	98*
O=C(NC(=S)NNC(=O)c1cccs1)c1ccco1	-46	-2	-1	6	16	-13
CCCN(CCC)CCCNC(=O)C1c2cc(OC)c(OC)cc2C(=O)N(C)C1c1cccs1 (stereo unspecified)	3	-2	1	-2	0	5
COc1cccc(C(=O)CC(=O)C(=O)Nc2ccc(C)cc2Cl)c1	-29	6	1	14	77	87*
S=C(NCCCc1ccccc1)Nc1ccccc1Cl	-16	2	223*	-1	-7	-34
CCCCNc1c(-c2ccc(SC(C)CC)cc2)nc2cnccn12 (stereo unspecified)	-8	/	860*	/	/	/
CN(C)n1cccc1/C=C(\C#N)S(=O)(=O)c1ccc(Cl)cc1	-93	-5	49*	17	3	3
O=[N+]([O-])c1ccc(Cl)c2cccnc12	-18	-4	0	10	2	-3
CNC(=O)c1c(NC(=O)c2ccc(S(=O)(=O)N3CCCC3)cc2)sc2c1CCN(C(C)C)C2	/	-16	/	8	/	/
CCNC(=S)Nc1cc(-c2ccc(Cl)cc2)[nH]n1	-14	13	122*	3	10	10
O=C1c2ccccc2C(=O)c2[nH]cnc21	-21	-45	-1	11	/	/
Fc1cccc(C=NNC(=S)Nc2ccccc2Cl)c1	/	/	/	/	1	93*
Nc1ccc2oc(-c3ccccc3Cl)cc(=O)c2c1O	-23	6	8	17	14	94*
On1ccccc1=S	-37	42*	382*	15	/	/
CC(=O)N(C)C1=C(N2CCOCC2)C(=O)c2ccccc2C1=O	-6	/	0	/	12	0
Cc1ccc(N(C(=O)c2ccccc2Cl)C2=NC(C)CS2)c(C)c1 (stereo unspecified)	-49	-5	0	12	2	88*
CC(=NOCC(=O)Nc1ccc(C)cc1C)c1cccs1	/	/	/	/	1	6
COC(=O)c1ccc2c(c1O)C(=O)c1ccccc1C2=O	-24	-7	342*	7	97*	97*
Cc1ccc(C)c(NS(=O)(=O)c2ccc(-c3cnc(C4CC4)o3)cc2)c1	13	9	1	18	25	-8
COc1ccc(S(=O)(=O)NN=C(C)c2ccco2)cc1	/	/	/	/	1	-6
SMILES	PrP 5UTR inh	PrPC surface inh	PfHsp40 yeast	CCHF vOTU inh	Sa RN4220 lethal	Sa ugtP lethal
Nc1nonc1C(=O)N/N=C/c1cc(Br)ccc1O	4	4	168*	11	/	/
COc1cc([N+](=O)[O-])cc(C=NN(CCC#N)C(C)=O)c1O	/	/	/	/	2	-2
CCCS(=O)(=O)c1nnnn1-c1cccc(OC)c1	10	/	408*	/	16	42
Cn1cncc1C#Cc1ccc2cc(CCO)oc(=O)c2c1	-13	-10	67*	-7	-10	0
COC1=C(Nc2ccc(OC)cc2)C(=O)C(OC)=C(Nc2ccc(OC)cc2)C1=O	-10	-4	-1	-5	4	3
c1ccc(Cn2ccc(-c3cnc(-c4ccccc4)s3)n2)cc1	-52	-10	69*	-38	-5	14
CCOc1ccc(CCNC(=O)c2c(C)noc2C)cc1OCC	-18	-5	43*	3	1	2
CC(C)(C)OC(=O)NCCCCC(NC(=O)c1[nH]cnc1C(=O)NC(Cc1ccccc1)C(=O)OC(C)(C)C)C(=O)OC(C)(C)C (stereo unspecified)	/	/	/	/	1	-14
Oc1cc(-c2ccncc2)cc2cccnc12	-19	-16	12	18	101*	95*
Cc1ccc(CSc2nc3c(c(N(C)C)n2)CCCC3)cc1	-20	5	1	8	5	-11
COc1cc(C(C[N+](=O)[O-])c2c(N)n(C)c(=O)n(C)c2=O)ccc1O (stereo unspecified)	3	2	-1	1	1	-15
Cc1ccc(CN2CC(C(=O)N(Cc3nnc(-c4ccccc4Cl)o3)C3CC3)CC2=O)cc1 (stereo unspecified)	-30	0	561*	0	5	4
CC(C)(C)OC(=O)CC1CC=CCC(CC(=O)NC(CO)Cc2ccccc2)C(=O)N2CCCC2COC1=O (stereo unspecified)	/	/	/	/	-2	1
CN1CCN(Cc2cc(COCc3ccccc3)c3cccnc3c2O)CC1	35	1	-2	-17	/	/
O=c1c2c(O)cc(O)cc2oc2c(O)ccc(OC3OC(CO)C(O)C(O)C3O)c12 (stereo unspecified)	/	/	/	/	9	-11
CCC(Cc1c(I)cc(I)c(N)c1I)C(=O)O (stereo unspecified)	-13	11	187*	19	8	8
CN(C)CCSc1nc(-c2ccccc2)nc2c1CCCC2	/	-2	/	-7	2	2
COc1ccc(CN2C(=O)C(Cc3ccccc3)Nc3ncnc(N4CCOCC4)c32)cc1 (stereo unspecified)	-28	6	45*	2	1	-2
O=C1c2ccccc2C2=Nc3ccccc3SC(c3cccc(F)c3)C12 (stereo unspecified)	-15	6	281*	4	-6	-2
C#CCNC(=O)C1=CC(C2CCCCC2)CC(OCc2ccc(CO)cc2)O1 (stereo unspecified)	/	/	/	/	12	-6
CC(=O)c1cccc(NC(=O)CON=C2CCCc3nonc32)c1	/	/	/	/	11	4
Oc1cccc(Nc2nc(O)c(/C=C3\C=Nc4ccccc43)s2)c1	-36	-3	-1	-2	2	2
